Results from PubChem BioAssay (NCI).
Compounds without any hit were thinned out: in the full panel of roughly 79,000, 15% have a hit. Calls of active or inactive are those of the source. Cut-off read from the data, not from the text of the source: active = growth inhibition above about 70%; inactive = the rest.

Columns and labels:
[1] = NCI Yeast Anticancer Drug Screen. Data for the rad50 strain (AID 155);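 note: 0% = growth of vehicle-only cultures of the same strain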; conditions: S. cerevisiae rad50 strain growth inhibition, hits give high values
Outline: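 Growth of the mutant yeast was measured after compound exposure and referenced to vehicle-treated cultures.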

[2] = NCI Yeast Anticancer Drug Screen. Data for the mec2-1 strain (AID 157); conditions: S. cerevisiae mec2-1 strain, hits give high values
Outline: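 mec2-1 yeast strain, carrying an alteration in DNA damage repair or cell cycle control, was exposed to compounds; growth inhibition was measured relative to vehicle-treated controls.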

[3] = NCI Yeast Anticancer Drug Screen. Data for the sgs1 mgt1 strain (AID 161);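 note: 0% = growth of cultures given vehicle only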; conditions: S. cerevisiae sgs1 mgt1 strain, hits give high values
Outline: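 This yeast growth screen uses a strain with defined DNA-repair lesions; compound-treated growth is compared with vehicle-treated growth.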

[4] = NCI Yeast Anticancer Drug Screen. Data for the cln2 rad14 strain (AID 165);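 note: 0% = growth equal to vehicle treated cultures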; conditions: S. cerevisiae cln2 rad14 strain, hits give high values
Outline: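 Yeast carrying cln2 and rad14 alterations (cell cycle control and DNA damage repair) were exposed to compounds. Growth inhibition was measured against vehicle-treated controls.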

[5] = NCI Yeast Anticancer Drug Screen. Data for the mlh1 rad18 strain (AID 175); conditions: S. cerevisiae mlh1 rad18 strain growth inhibition, hits give high values
Outline: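 Growth inhibition of the yeast strain was measured after compound exposure and expressed relative to vehicle-treated controls. The strain carries defined defects in DNA damage repair.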

[6] = NCI Yeast Anticancer Drug Screen. Data for the bub3 strain (AID 167); conditions: S. cerevisiae bub3 mutant strain, hits give high values
Outline: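 Whole-cell yeast assay. The mutant strain was incubated with compounds, and growth inhibition was determined by comparison with vehicle-treated cells.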

[7] = at 5.0 µM (retest, dose inferred, filed as 0.5)
[8] = at 50.0 µM (retest, dose inferred, filed as 5.0)

Measured: growth inhibition

C/C(=C\N1CCN(c2ccc(Cl)cc2)C(C)C1)C(=O)c1ccccc1 (stereo not given)
active: [1]; [8] 89% | [2]; [8] 92% | [3]; [8] 89% | [3]; at 50.0 µM 79.8% | [4]; [8] 86% | [5]; [8] 87%
inactive: [1]; [7] 7% | [1]; at 50.0 µM 52.9% | [2]; [7] 4% | [2]; at 50.0 µM 30.7% | [3]; [7] 15% | [4]; [7] -2% | [4]; at 50.0 µM 27.8% | [5]; [7] 4% | [5]; at 50.0 µM 57.3%

ClCc1ccccc1Cc1ccccc1
inactive: [1]; [7] 18% | [2]; [7] 21% | [2]; [8] 63% | [4]; [7] -1% | [4]; [8] 35% | [6]; [7] -5% | [6]; [8] 58% | [5]; [7] 35%
active: [1]; [8] 82% | [1]; at 50.0 µM 98.6% | [2]; at 50.0 µM 95.2% | [4]; at 50.0 µM 94.5% | [6]; at 50.0 µM 97.6% | [5]; [8] 85% | [5]; at 50.0 µM 98%

O=C(n1c2ccccc2c2n[nH]c(=S)nc21)C(F)(F)F
inactive: [1]; [7] 1% | [1]; [8] -6% | [2]; [7] 0% | [2]; [8] -2% | [2]; at 50.0 µM 39.1% | [4]; [7] -2% | [4]; [8] -2% | [4]; at 50.0 µM 25.3% | [6]; [7] 3% | [6]; [8] -1% | [6]; at 50.0 µM 52.8% | [5]; [7] -5% | [5]; [8] 0%
active: [1]; at 50.0 µM 82.7% | [5]; at 50.0 µM 89.3%

N#Cc1ncc(Cl)cc1[N+](=O)[O-]
active: [1]; [7] 93% | [1]; [8] 98% | [1]; at 50.0 µM 99.5% | [2]; [7] 80% | [2]; [8] 99% | [2]; at 50.0 µM 99.7% | [3]; [7] 93% | [3]; [8] 99% | [3]; at 50.0 µM 99.5% | [4]; [8] 98% | [4]; at 50.0 µM 99.2% | [5]; [7] 75% | [5]; [8] 98% | [5]; at 50.0 µM 99.5%
inactive: [4]; [7] 59%

Cc1n[n+]([O-])c(C)cc1[N+](=O)[O-]
active: [1]; at 50.0 µM 93.7% | [3]; [8] 87% | [3]; at 50.0 µM 85.6% | [5]; [8] 94% | [5]; at 50.0 µM 92.2%
inactive: [1]; [7] 0% | [1]; [8] 50% | [2]; [7] 4% | [2]; [8] 32% | [2]; at 50.0 µM 44.6% | [3]; [7] 17% | [6]; [7] -8% | [6]; [8] 16% | [6]; at 50.0 µM 65% | [5]; [7] 58%

Cc1nc(-c2ccccc2)nc2c1nc(C(C)C)n2Nc1ccccc1
inactive: [1]; [7] -2% | [1]; [8] 20% | [2]; [7] -3% | [2]; [8] 41% | [2]; at 50.0 µM 57.6% | [3]; [7] 0% | [3]; [8] 25% | [6]; [7] 3% | [6]; [8] 35% | [5]; [7] -4% | [5]; [8] 37%
active: [1]; at 50.0 µM 94.1% | [3]; at 50.0 µM 73.8% | [6]; at 50.0 µM 80.8% | [5]; at 50.0 µM 78.5%

CN1C(OCc2ccccc2)c2c(ccc3c2OCO3)C2C=Cc3cc4c(cc3C21)OCO4 (stereo not given)
active: [1]; [8] 99% | [1]; at 50.0 µM 92.8% | [2]; [8] 99% | [2]; at 50.0 µM 93.2% | [3]; [7] 96% | [3]; [8] 100% | [3]; at 50.0 µM 93% | [6]; [7] 93% | [6]; [8] 99% | [6]; at 50.0 µM 91.8% | [5]; [7] 96% | [5]; [8] 99% | [5]; at 50.0 µM 91.1%
inactive: [1]; [7] 47% | [2]; [7] 39%

Cc1c(Cl)ccc(O)c1[N+](=O)[O-]
active: [1]; [8] 87% | [1]; at 50.0 µM 91.6% | [2]; [8] 86% | [2]; at 50.0 µM 91.7% | [3]; [8] 82% | [3]; at 50.0 µM 96.1% | [4]; [8] 75% | [4]; at 50.0 µM 84.8% | [5]; [8] 97% | [5]; at 50.0 µM 94%
inactive: [1]; [7] 2% | [2]; [7] 2% | [3]; [7] 3% | [4]; [7] 2% | [5]; [7] -1%

O=c1c(Cl)nsnc1Cl
active: [1]; [7] 100% | [1]; [8] 100% | [1]; at 50.0 µM 99.6% | [2]; [7] 100% | [2]; [8] 100% | [2]; at 50.0 µM 99.7% | [3]; [7] 100% | [3]; [8] 100% | [3]; at 50.0 µM 99.6% | [6]; [7] 100% | [6]; [8] 100% | [6]; at 50.0 µM 99.7% | [5]; [7] 99% | [5]; [8] 100% | [5]; at 50.0 µM 99.4%
